# Unmarked numbers belong to inactive results. Results filed as inconclusive are left out. Entries that show only a call come without a potency. The source made the active and inactive calls. Calls come from the whole dose curve; as a rule, active = well fitted curve in the direction sought with a large enough effect in the repeat runs; inconclusive = weak or mixed curves; inactive = no such curve, though single readings can be large; an effect the other way counts as inactive or inconclusive.
# Columns and labels:
# [1] = qHTS RealTime-Glo MT Cell Viability Assay in HepG2 cells - 24 hour (AID 1224867); note: nearly all actives have a fitted effect of over 50% in size
# Summary of the method: (§1)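 HepG2 cells (600/well) were dispensed with RealTime-Glo reagents, incubated 5 h at 37 °C, then treated with compounds in DMSO for up to 40 h. Nonlytic NanoLuc luminescence reflecting viable cells was read at each stated time point.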
# [2] = qHTS RealTime-Glo MT Cell Viability Assay in HEK293 cells - 32 hour (AID 1224868); note: top concentration of the series differs between compounds; nearly all actives have a fitted effect of over 50% in size
# Summary of the method: (§2)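 HEK293 cells seeded with NanoLuc/prosubstrate reagent, rested 5 h at 37 C, then dosed and kept at 37 C up to 40 h. Nonlytic real-time luminescence from viable cells read at 0, 8, 16, 24, 32 and 40 h.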
# [3] = A CellTox Green Cytotoxicity Assay to monitor cytotoxicity in HEK293 cells - 0 hour (AID 1224869); note: nearly all actives have a fitted effect of over 50% in size
# Summary of the method: (§3)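 Seeding of HEK293 cells together with cytotoxicity dye preceded a 5 h incubation at 37 C/5% CO2. Test compounds in DMSO were then added and fluorescence monitored across 40 h.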
# [4] = qHTS RealTime-Glo MT Cell Viability Assay in HepG2 cells - 40 hour (AID 1224870); note: nearly all actives have a fitted effect of over 50% in size
# Summary of the method: (§4)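 HepG2 cells (600/well) mixed with RealTime-Glo MT reagent, settled 5 h at 37 C/5% CO2 before compound addition. Nonlytic NanoLuc luminescence from viable-cell prosubstrate reduction read repeatedly during 40 h treatment at 37 C.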
# [5] = A CellTox Green Cytotoxicity Assay to monitor cytotoxicity in HEK293 cells - 40 hour (AID 1224871); note: nearly all actives have a fitted effect of over 45% in size
# Summary of the method: as §3
# [6] = qHTS RealTime-Glo MT Cell Viability Assay in HEK293 cells - 16 hour (AID 1224872)
# Summary of the method: as §2
# [7] = qHTS RealTime-Glo MT Cell Viability Assay in HepG2 cells - 8 hour (AID 1224873); note: nearly all actives have a fitted effect of over 55% in size
# Summary of the method: as §4
# [8] = qHTS RealTime-Glo MT Cell Viability Assay in HEK293 cells - 40 hour (AID 1224874); details: RealTime-Glo luminescence; max response: hits give low values; note: nearly all actives have a fitted effect of over 50% in size
# Summary of the method: (§5)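 Tox21 screen in HEK293 using RealTime-Glo MT chemistry, with cells and reagent co-dispensed. Luminescence proportional to viable cell number was captured at intervals during 40 h compound exposure at 37 C.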
# [9] = A CellTox Green Cytotoxicity Assay to monitor cytotoxicity in HEK293 cells - 24 hour (AID 1224875); note: series mostly up to about 77 µM; nearly all actives have a fitted effect of over 45% in size
# Summary of the method: as §3
# [10] = A CellTox Green Cytotoxicity Assay to monitor cytotoxicity in HepG2 cells - 16 hour (AID 1224876); note: nearly all actives have a fitted effect of over 45% in size
# Summary of the method: (§6)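 Nonlytic assay: viable cells exclude the dye, so fluorescence scales with cell death. HepG2 at 600 cells/well, compounds added after 5 h, signal read across 40 h.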
# [11] = A CellTox Green Cytotoxicity Assay to monitor cytotoxicity in HepG2 cells - 24 hour (AID 1224878); note: nearly all actives have a fitted effect of over 45% in size; note: potency is the fitted concentration of half-maximal effect
# Summary of the method: as §6
# [12] = A CellTox Green Cytotoxicity Assay to monitor cytotoxicity in HepG2 cells - 40 hour (AID 1224879); note: nearly all actives have a fitted effect of over 40% in size; note: potency is the fitted concentration of half-maximal effect
# Summary of the method: as §6
# [13] = qHTS RealTime-Glo MT Cell Viability Assay in HEK293 cells - 0 hour (AID 1224880)
# Summary of the method: as §5
# [14] = A CellTox Green Cytotoxicity Assay to monitor cytotoxicity in HEK293 cells - 32 hour (AID 1224881); note: nearly all actives have a fitted effect of over 40% in size
# Summary of the method: as §3
# [15] = A CellTox Green Cytotoxicity Assay to monitor cytotoxicity in HepG2 cells - 0 hour (AID 1224882); note: nearly all actives have a fitted effect of over 35% in size
# Summary of the method: as §6
# [16] = A CellTox Green Cytotoxicity Assay to monitor cytotoxicity in HepG2 cells - 32 hour (AID 1224883); note: nearly all actives have a fitted effect of over 50% in size
# Summary of the method: as §6
# [17] = A CellTox Green Cytotoxicity Assay to monitor cytotoxicity in HEK293 cells - 8 hour (AID 1224884); note: nearly all actives have a fitted effect of over 35% in size
# Summary of the method: as §3
# [18] = qHTS RealTime-Glo MT Cell Viability Assay in HepG2 cells - 16 hour (AID 1224885); note: nearly all actives have a fitted effect of over 50% in size
# Summary of the method: as §1
# [19] = qHTS RealTime-Glo MT Cell Viability Assay in HEK293 cells - 24 hour (AID 1224886)
# Summary of the method: as §2
# [20] = qHTS RealTime-Glo MT Cell Viability Assay in HepG2 cells - 32 hour (AID 1224877); note: nearly all actives have a fitted effect of over 55% in size
# Summary of the method: as §1
SMILES,outcome [1],Potency [2],Potency [3],outcome [4],Potency [5],Potency [6],outcome [7],max response [8],Potency [9],Potency [10],Potency [11],Potency [12],outcome [13],Potency [14],Potency [15],Potency [16],Potency [17],outcome [18],Potency [19],outcome [20]
CC(C)CCCCCCOC(=O)C1CCCCC1C(=O)OCCCCCCC(C)C (configuration not stated),inactive,inactive,inactive,inactive,inactive,inactive,inactive,14.8%,inactive,inactive,inactive,inactive,inactive,inactive,inactive,inactive,inactive,inactive,inactive,
CCOC(=O)OCC/C(SC(=O)OCC)=C(\C)N(C=O)Cc1cnc(C)nc1N,inactive,inactive,inactive,inactive,inactive,,inactive,4.82%,inactive,inactive,inactive,inactive,inactive,inactive,inactive,inactive,inactive,inactive,inactive,inactive
CCC1COC(=O)O1 (configuration not stated),inactive,inactive,inactive,inactive,inactive,,inactive,-0.285%,inactive,inactive,inactive,inactive,inactive,inactive,inactive,inactive,inactive,inactive,inactive,inactive
NCCc1ccn[nH]1,inactive,inactive,inactive,inactive,inactive,inactive,inactive,6.3%,inactive,inactive,inactive,inactive,inactive,inactive,inactive,inactive,inactive,inactive,inactive,
C=CCOc1c(Br)cc(Br)cc1Br,inactive,inactive,inactive,inactive,inactive,inactive,inactive,2.02%,inactive,inactive,inactive,inactive,inactive,inactive,inactive,inactive,,inactive,inactive,
Cc1ccccc1C(=O)N1CC/C(=N\OS(=O)(=O)O)c2ccc(Cl)cc21,inactive,inactive,inactive,inactive,inactive,inactive,inactive,-2.43%,inactive,,26.8 µM (active),23.9 µM (active),inactive,inactive,,,,inactive,inactive,
CNC(=O)C(c1ccccc1)c1ccccc1,inactive,inactive,inactive,inactive,inactive,inactive,inactive,0.511%,inactive,,,,inactive,inactive,inactive,,inactive,inactive,inactive,inactive
Cc1ccc(C(=O)C(=O)O)cc1C,inactive,inactive,inactive,inactive,inactive,inactive,inactive,-0.829%,inactive,inactive,inactive,inactive,inactive,,inactive,inactive,inactive,inactive,inactive,
O=P(O)(O)OCC(O)CO (configuration not stated),inactive,inactive,inactive,inactive,inactive,,inactive,-2.63%,inactive,inactive,inactive,inactive,inactive,inactive,inactive,inactive,inactive,inactive,inactive,inactive
C/C=C(\C)C(=O)OCC/C=C\CC,inactive,inactive,inactive,inactive,inactive,inactive,inactive,2.25%,inactive,inactive,inactive,inactive,,,inactive,inactive,inactive,inactive,inactive,
CC(=O)c1ccc(OCC(=O)N2CCCCC2)cc1,inactive,inactive,inactive,inactive,inactive,inactive,inactive,1.3%,inactive,inactive,inactive,inactive,,inactive,inactive,inactive,inactive,inactive,inactive,
Cc1cccc(NC(=S)N(C)C)c1,inactive,inactive,inactive,inactive,inactive,inactive,inactive,,inactive,inactive,inactive,inactive,,,inactive,inactive,inactive,inactive,inactive,inactive
Nc1nc(=O)n([C@@H]2O[C@H](CO)[C@@H](O)[C@@H]2F)cc1I,inactive,inactive,inactive,inactive,inactive,inactive,inactive,3.93%,inactive,inactive,inactive,inactive,inactive,inactive,inactive,inactive,inactive,inactive,inactive,
CCC(CO)CO,inactive,inactive,inactive,inactive,inactive,,inactive,-4.1%,inactive,inactive,inactive,inactive,inactive,inactive,inactive,inactive,inactive,inactive,inactive,inactive

# — PubChem BioAssay (Tox21)
